# A selection: hits, their analogues and other compounds. The true share with any hit is near 1.6%.
# 12-LOX inh = ALOX12 (human) lipoxygenase inhibition | P18054 | purified 12hLO, xylenol orange hydroperoxide absorbance | Potency, µM (highest dose often 108 µM), for inactives: top-dose activity change, negative = inhibition, most hits filed as inhibitors | hit rate 1.1% among 580,000; also: % is scaled to controls: 0 for no effect and ±100 for the full control effect
# Target sequence (P18054 whole entry, looked up): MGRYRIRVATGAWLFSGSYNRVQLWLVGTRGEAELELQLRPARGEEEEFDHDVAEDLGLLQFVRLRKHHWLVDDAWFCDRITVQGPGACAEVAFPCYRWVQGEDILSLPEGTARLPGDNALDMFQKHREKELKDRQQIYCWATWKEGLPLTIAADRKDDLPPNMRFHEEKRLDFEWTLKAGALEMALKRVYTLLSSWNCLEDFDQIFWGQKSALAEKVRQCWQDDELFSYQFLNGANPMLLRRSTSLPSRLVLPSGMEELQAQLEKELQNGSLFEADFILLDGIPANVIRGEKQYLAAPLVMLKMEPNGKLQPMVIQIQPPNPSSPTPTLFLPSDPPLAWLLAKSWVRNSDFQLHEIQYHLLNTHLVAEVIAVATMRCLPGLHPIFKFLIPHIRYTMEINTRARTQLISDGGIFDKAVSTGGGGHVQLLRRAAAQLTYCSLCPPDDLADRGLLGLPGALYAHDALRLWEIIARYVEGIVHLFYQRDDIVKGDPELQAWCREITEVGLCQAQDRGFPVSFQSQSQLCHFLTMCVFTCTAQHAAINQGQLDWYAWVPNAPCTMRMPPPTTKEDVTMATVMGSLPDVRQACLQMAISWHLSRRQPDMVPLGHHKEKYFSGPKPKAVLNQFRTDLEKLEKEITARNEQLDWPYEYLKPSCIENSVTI
#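 Hydroperoxide product was detected by ferrous iron/xylenol orange as the 573 to 405 nm absorbance ratio. Arachidonic acid at 40 uM (final) was turned over for 30 min at room temperature by 150 nM human 12hLO, pH 7.0 Hepes buffer, after 15 min compound preincubation.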
# Mito fusion yeast = blocks mitochondrial division or promotes mitochondrial fusion; S. cerevisiae fusion-defective mutant growth rescue, CellTiterGlo 48 h; Potency, µM (highest dose often 46.1 µM), for the others: at the top dose growth rescue (activation), hits mostly activators; hit rate 0.23% among 320,000; AID 485298; also: % of control where 0% means no effect; nearly all actives have a fitted effect of over 45% in size
#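 Luminescent cell viability in 1536-well qHTS format served as the measure of rescued growth in ts fusion-mutant S. cerevisiae cultured on non-fermentable YPEG for 48 hours at 37C.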
# gsp agonist = agonists of gsp mutant (McCune-Albright syndrome) | Potency, µM (series often up to 76.9 µM), for inactives: top-dose activation (cAMP increase), hits mostly activators | AID 624287 | hit rate 0.13% among 340,000 | gsp mutant cells, cAMP HTRF, 30 min; active = well fitted activation curve with a large enough effect; inconclusive = small, poorly fitted or top-dose-only effect, or another doubt; inactive = no such curve, though single readings can be large or run the other way; cell line not stated here;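 also: phosphodiesterase inhibitor Ro 20-1724 added with compounds to block cAMP breakdown; nearly all actives have a fitted effect of over 60% in size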
#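 Cells in DMEM/10% FBS with G418 were pretreated with compounds in DMSO plus […] (300 uM stock) for 30 min at 37C. cAMP was measured by HTRF (cAMP-d2 plus anti-cAMP antibody-K) after 30 min at room temperature.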
# gsp antag = antagonizes gsp, the McCune-Albright syndrome mutation. hit rate 0.4% among 340,000. gsp-mutant cells, cAMP HTRF, 30 min. Potency, µM (titrated, usually from 76.9 µM), for the others: top-dose activity change, negative = inhibition, hits mostly inhibitors. AID 624288; calls by dose curve; cell line not stated here;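 also: intracellular cAMP measured with PDE inhibitor Ro 20-1724 present during compound exposure; % is scaled to controls: 0 for no effect and ±100 for the full control effect; nearly all actives have a fitted effect of over 65% in size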
#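 HTRF cAMP measurement after 30 min RT detection following 30 min, 37C compound treatment alongside […] (added as 300 uM solution) in G418-selected cells seeded at 2000/well and grown 16–24 h.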
# FUS suppressor = suppressors of FUS proteinopathy in yeast; hit rate 0.24% among 390,000; S. cerevisiae FUS-expressing, growth rescue, OD600, 24 h; Potency, µM (highest dose often 76.6 µM), most hits filed as activators;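 also: plate controls were DMSO vehicle for no effect and reference control for full effect; nearly all actives have a fitted effect of over 55% in size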
#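 Yeast FUS proteinopathy model; galactose-induced FUS (2%), starting OD 0.005. Cpds in dilution series, 24hr, 30C, 99% humidity. Abs 600 nm growth. Pos ctrl CP55940 (top 92uM final); neg ctrl DMSO.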
# * = called active by the depositor; i = inactive; ? = inconclusive; · = no result given; ! = a repeat was not active; [ ] = dose if it differs, or a comment. Unless noted, calls follow the shape of the dose curve; as a rule, active = well fitted curve in the direction sought with a large enough effect; inconclusive = small, poorly fitted or top-dose-only effect, or another doubt; inactive = no such curve, though single readings can be large; an effect the other way counts as inactive or inconclusive. Potency is read from the fitted curve at half-maximal effect.
SMILES,12-LOX inh,Mito fusion yeast,gsp agonist,gsp antag,FUS suppressor
CC(=O)Nc1ccc(S(=O)(=O)Nc2cccc(-n3cnnn3)c2)cc1,1%,1%,7.9µM*,8%,i
Cc1ccc(NC(=O)c2nn(-c3ccccc3)c(=O)c3ccccc23)cc1S(=O)(=O)N(C)C,-19%,·,·,·,·
O=c1cc(O)nc(SCc2ccccc2)n1-c1ccc(Cl)cc1,45µM*,4%,-31%,-18%,i
CCn1nc(C(=O)Nc2ccc(S(=O)(=O)Nc3nccs3)cc2)c2ccccc2c1=O,?,-4%,4%,-11%,25µM*
CC(C)OC(=O)c1ccc(Cl)c(N)c1,-3%,·,·,·,·
Cc1cc(C)c(C)c(S(=O)(=O)NCCO)c1C,20%,·,·,·,·
O=S(=O)(NC[C@H]1Cn2c(-c3ccc(F)cc3)cnc2CO1)c1ccc(Cl)cc1,50µM*,·,·,·,·
CCCCCCCC/C=C\CCCCCCCC(=O)NCCc1ccc(O)c(O)c1,5.6µM*!,?,·,-9%,?
COc1ccc(NC(=O)c2ncoc2-c2ccc(C)s2)cc1,-20%,·,·,·,·
COc1ccccc1C(C)NC(=O)Cc1n[nH]c(=O)c2ccccc12 (configuration not stated),-20%,·,·,·,·
CCN(CC)c1ncnc2c1ncn2[C@H]1CN(Cc2ccco2)C[C@@H](CO)O1,6%,·,·,·,i
O=C(NCCCN1CCCC1=O)c1nc(-c2ccc3[nH]ccc3c2)no1,-13%,·,·,·,·
Cc1nc2ccc(S(=O)(=O)Nc3cccc(-c4nc5cccnc5s4)c3)cc2s1,14%,16µM*,17%,-8%,?
CCNC(=S)NNC(=S)NCC1CCCO1 (configuration not stated),39%,·,·,·,·
CC(=O)c1ccc(-n2c(CCC(=O)O)ccc2-c2ccc(C)cc2)cc1,·,11%,-7%,?,i
Cc1ccc(-c2csc3nc[nH]c(=S)c23)cc1,35µM*,28%,-7%,-11%,i
O=C(NC(=S)NC12CC3CC(CC(C3)C1)C2)c1ccc(F)cc1,22µM*,·,-3%[15.4 µM],-9%,i
Cc1ccc(-c2nn(-c3cccc(F)c3)cc2CN2CCN(c3ccccn3)CC2)o1,8.9µM*,5%,-7%,-23%,i
CCOC(=O)c1sc(N2C(=O)C(O)=C(C(=O)c3ccco3)C2c2ccc([N+](=O)[O-])cc2)nc1C (configuration not stated),28µM*,·,12%,?,?
CN(CCO)c1ccc(C=NNc2ccc([N+](=O)[O-])cc2S(=O)(=O)Nc2ccccc2C(=O)O)cc1,40µM*,·,-9%[15.4 µM],-16%,?
Cc1nc(NS(=O)(=O)c2ccccc2)sc1NC(=O)Nc1ccc(Cl)cc1,40µM*,3%,13%,-3%,i
CC(=O)c1c(C)[nH]c(C(=O)CSc2nnc(C3CCCCC3)o2)c1C,0%,·,·,·,·
O=C(O)c1c(C(=O)N2N=C3/C(=C/c4ccccc4)CCCC3C2c2ccccc2)cccc1[N+](=O)[O-] (configuration not stated),?,8%,15%[15.4 µM],-8%,i
CC(C)c1ccc(S(=O)(=O)/N=C2\C=C(NS(=O)(=O)c3ccccc3)C(=O)c3ccccc32)cc1,35µM*,?,13%,?,i
O=C(CSc1nnc(-c2cccnc2)n1Cc1ccco1)N1c2ccccc2Sc2ccccc21,32µM*,-2%,11%,?,?
SMILES,12-LOX inh,Mito fusion yeast,gsp agonist,gsp antag,FUS suppressor
CCC(C)c1ccc(-c2nc3ccccc3c(C(=O)O)c2C)cc1 (configuration not stated),-11%,·,·,·,·
CC1=C(C(=O)Nc2ccccc2F)C(c2ccccc2)C2=C(CC(C)(C)CC2=O)N1 (configuration not stated),9%,·,·,·,·
Cc1ccccc1C1(CCN2CCCCC2)CCOC(C)(C)C1 (configuration not stated),4%,-6%,0%,18%,i
COc1ccc(-c2cnc3[nH]cc(CC(=O)N(C)C)c3c2)cc1,-3%[176 µM],·,·,·,·
C=C(C)C1CC=C(C)/C(=N/NC(=O)COc2ccc(C)cc2)C1 (configuration not stated),2%,3%,6%,4%,i
COC(=O)c1cc(-c2c(C)oc3cc(OC(C)C)ccc3c2=O)c(C)o1,-28%,8%,-40%,-31%,i
Cc1c(C(=O)OCc2ccccc2)[nH]c2c1C(=O)CC(c1ccccc1)C2 (configuration not stated),14%,·,·,·,·
S=c1[nH]nc(-c2cc(-c3ccco3)[nH]n2)n1-c1ccccc1Cl,?,0%,?,-8%,?
Cc1cccc(CSCc2ccc(-c3nc(-c4ccc(Br)cc4)no3)o2)c1,3.5µM*,·,·,·,·
CCOC(=O)c1c(-c2ccc(-c3ccccc3)cc2)csc1NC(=O)CCN1CCOCC1,16%,10µM*,-2%,4%,?
CCCCNC(=O)c1cc(-c2ccc(OCC)cc2)nc2ccccc12,-40%,·,·,·,·
Cc1ccc(NC(=O)COc2ccccc2C(N)=O)cc1S(=O)(=O)N1CCCCCC1,-1%,4%,?,35µM*,i
O=c1c2ccc(F)cc2sn1-c1ccccc1,0.35µM*,·,-29%,·,i
Cc1ccc(NC(=O)C2=C(c3ccccc3)S(=O)(=O)CCS2(=O)=O)cc1,-17%,-3%,-28%[15.4 µM],28µM*,i
O=C(COc1ccc(Br)cc1)Nc1ccc(C(=O)Nc2ccccc2C(=O)O)cc1,-11%,-1%,12%[15.4 µM],-3%,i
CCC(C)(C)C1CCC(=NNC(=S)Nc2ccccc2C(F)(F)F)CC1 (configuration not stated),-98%,·,·,·,·
O=S1(=O)CC(N2CCN(CCO)CC2)CN1Cc1cn(Cc2cccc(C(F)(F)F)c2)nn1 (configuration not stated),25µM*,·,·,·,i
COc1cccc(OCCn2cc(C(C)=O)c3ccccc32)c1,25µM*,-2%,1%[15.4 µM],-25%,i
O=C(c1cccc(F)c1)N1CCC2(CC1)NC(=O)N(c1ccccc1Cl)N2,1.3µM*,·,·,·,·
COC(=O)Cc1ccc(NC(=O)c2ccc3c(c2)C(=O)N(Cc2cccnc2)C3=O)cc1,1%,0%,-19%,-11%,i
COc1ccc2oc(/C=C/N(C)C)c(C(=O)c3ccc(Cl)cc3)c2c1,7.1µM*,-1%,-22%,-26%,i
CCN1C(=O)N[C@@H](c2ccc(Br)cc2)C(C(C)=O)=C1C,6%,·,-5%,11%,i
COc1ccc(C(=O)NCc2nnc(SCC(=O)NC3CCCCC3)n2C)cc1,40µM*,0%,-5%[15.4 µM],3%,i
CC(C)(C)OC(=O)NCCCC(=O)NCc1c[nH]c2ncccc12,36%,·,·,·,·
COCC(=O)Oc1ccc2oc3ccccc3c2c1,34%,·,·,·,·

# Screens deposited in PubChem by National Center for Advancing Translational Sciences (NCATS).
